Shown are actives, neighbours in structure and some others; about 2.7% of the full set was active somewhere.
IDH1 R132H inh – qHTS for Inhibitors of mutant isocitrate dehydrogenase 1 (IDH1): qHTS; IDH1-R132H enzyme, NADPH consumption, diaphorase/resazurin fluorescence; Isocitrate dehydrogenase [NADP] cytoplasmic (Homo sapiens), O75874; Potency, µM (highest dose often 76.6 µM), most hits filed as inhibitors; actives 0.093% (n = 390,000); further: nearly all actives have a fitted effect of over 65% in size
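IDH1-R132H (0.5 ug/mL) preincubated 30 min with compound, then NADPH (0.016 mM) and alpha-KG (2 mM) added; 80 min at RT, pH 7.5. Remaining NADPH coupled via diaphorase/resazurin to fluorescence (540/590 nm); concentration-response curves normalized to no-enzyme control.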
TrxR1 substrate – qHTS Assay for Substrates of Mammalian Selenoprotein Thioredoxin Reductase 1 (TrxR1): qHTS; Thioredoxin reductase 1, cytoplasmic (Rattus norvegicus), O89049; purified TrxR1 substrate turnover, NADPH consumption readout; Potency, µM (series often up to 114 µM); actives 0.01% (n = 390,000); AID 588456, 2011; further: nearly all actives have a fitted effect of over 50% in size
Target sequence (O89049 whole entry, looked up): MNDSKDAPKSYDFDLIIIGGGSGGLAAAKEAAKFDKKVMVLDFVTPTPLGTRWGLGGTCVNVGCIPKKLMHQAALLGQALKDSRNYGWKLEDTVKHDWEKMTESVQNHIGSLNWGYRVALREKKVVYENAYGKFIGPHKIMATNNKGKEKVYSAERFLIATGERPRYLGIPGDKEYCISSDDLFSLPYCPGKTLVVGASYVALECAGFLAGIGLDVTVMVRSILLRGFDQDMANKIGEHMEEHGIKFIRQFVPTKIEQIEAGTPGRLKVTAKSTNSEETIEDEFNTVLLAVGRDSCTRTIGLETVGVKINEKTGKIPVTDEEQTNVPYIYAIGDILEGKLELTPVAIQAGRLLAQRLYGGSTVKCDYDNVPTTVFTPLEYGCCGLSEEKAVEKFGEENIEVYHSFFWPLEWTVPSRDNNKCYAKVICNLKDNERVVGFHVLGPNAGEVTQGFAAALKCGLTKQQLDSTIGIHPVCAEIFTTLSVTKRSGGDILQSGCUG
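Rat TrxR1, dispensed at 90 nM, was prereduced with 400 uM NADPH (final) for 5 min at ~22 deg C, then incubated with compound 15 min before 400 uM selenite. A first-read NADPH fluorescence drop versus no-compound background flagged substrates.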
GLP-1R inv ag – qHTS of GLP-1 Receptor Inverse Agonists (Inhibition Mode) | Glucagon-like peptide 1 receptor (Homo sapiens), P43220 | HEK293 GLP-1R CRE-luciferase, luminescence, 24 h; GLP-1R form is constitutively active | Potency, µM (top dose mostly 38.3 µM), most hits filed as inhibitors | actives 1.6% (n = 410,000); further: nearly all actives have a fitted effect of over 55% in size
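Inverse agonism was detected as reduced cAMP-driven luciferase luminescence after 24 h compound treatment. The cells were HEK293 clones expressing constitutively active human GLP-1R with the reporter. Reporter-only and GPR119 cell lines served as counterscreen controls.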
GLP1R ag – qHTS of GLP-1 Receptor Agonists. Glucagon-like peptide 1 receptor (Homo sapiens), P43220. HEK293 GLP-1R CRE-luciferase, luminescence, 4-6 h; cells express a hypersensitive GLP-1R form. Potency, µM (top dose mostly 45.6 µM), usual class: activators. actives 0.007% (n = 380,000). AID 624172, 2012
TrxR1 inh – qHTS Assay for Inhibitors of Mammalian Selenoprotein Thioredoxin Reductase 1 (TrxR1): qHTS. Thioredoxin reductase 1, cytoplasmic (Rattus norvegicus), O89049. AID 588453, 2011. actives 1% (n = 390,000). recombinant rTrxR1, NADPH fluorescence consumption, selenite substrate. Potency, µM (top dose mostly 114 µM), most hits filed as inhibitors; further: nearly all actives have a fitted effect of over 65% in size
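Rat TrxR1 (90 nM in the dispensed reagent) was pre-reduced with 400 uM NADPH for 5 min at room temperature, then incubated with compound for 15 min. After 400 uM selenite was added, NADPH fluorescence (Ex 340/Em 450 nm) was followed for 8 min.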
HEK293 tox – qHTS of GLP-1 Receptor Inverse Agonists: Cytotox Screen. Potency, µM (series often up to 38.3 µM), actives largely listed as inhibitors. actives 0.13% (n = 410,000). HEK293 cAMP-luciferase reporter cells, luminescence, 24 h;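 further: loss of luciferase light is scored as toxicity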
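MLSMR compounds, 24 hr on cells at 37 deg C/5% CO2; luminescence after luciferase reagent (12 min RT). Inhibition counted as the undesired cytotoxic outcome.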
Large screens that a line does not name were inactive. The call rests on the fitted dose curve; in most records, active means well fitted curve in the direction sought with a large enough effect; inconclusive means small, poorly fitted or top-dose-only effect, or another doubt; inactive means no such curve, though single readings can be large; an effect the other way counts as inactive or inconclusive.

Cc1cc(C)c2[nH]c(=O)c(C(c3nnnn3CC3CCCO3)N3CCCC(C)C3)cc2c1 (stereo unspecified)	TrxR1 inh inconclusive
Cc1c(C)n(CCCN(C)C)c2ncnc(NC3CCCCC3)c12	GLP-1R inv ag 3.98µM
CCN(CC)c1ccc2cc(S(=O)(=O)c3ccc(Cl)cc3)c(=O)oc2c1	GLP-1R inv ag 10µM
CCOC(=O)c1cc(-c2ccccc2)n(CCCC(=O)Nc2ccc(CC)cc2)c1C	GLP-1R inv ag 10µM (no result: GLP1R ag)
O=C(CSc1ccccc1)N1CCc2c([nH]c3ccccc23)C1c1ccc(F)cc1 (stereo unspecified)	GLP-1R inv ag inconclusive (no result: GLP1R ag)
CCOC(=O)c1ccc(NC(=O)Cn2ncc(Cl)c(Cl)c2=O)cc1	GLP-1R inv ag inconclusive, TrxR1 inh inconclusive, HEK293 tox inconclusive
COc1ccc(C(O)(C(=O)NNc2ccc(C)cc2)c2cccs2)cc1 (stereo unspecified)	GLP-1R inv ag 2.51µM
C[N+]1(CC(=O)c2ccc(-c3ccccc3)cc2)CCOCC1	none (no result: IDH1 R132H inh, GLP-1R inv ag, GLP1R ag, HEK293 tox)
CC1=NN(C(=O)c2ccccc2)C(O)(c2ccc(Br)cc2)C1 (stereo unspecified)	GLP-1R inv ag 3.98µM
CCOC(=O)C1=C(C)N(c2ccc(OC)cc2)C(=O)/C1=C\c1ccc(O)c(OCC)c1	TrxR1 inh 40µM
COc1ccc(CCNCC(=O)Nc2ccc(C)c(Br)c2)cc1OC	GLP-1R inv ag 11µM
COc1ccc(/C=C2/C(=O)ON=C2C)cc1Cl	TrxR1 inh inconclusive
CCCCOc1ccc(C(=O)NCC(=O)N2CC(C)CC(C)C2)cc1 (stereo unspecified)	GLP-1R inv ag 11µM
O=C(Nc1cc(C(F)(F)F)ccc1N1CCOCC1)c1n[nH]c(=O)c2ccccc12	IDH1 R132H inh 12µM, HEK293 tox inconclusive
O=C(NCCNc1ccc([N+](=O)[O-])cc1C(F)(F)F)c1ccccc1F	GLP-1R inv ag inconclusive
NC(=S)N/N=C/c1c(O)ccc2ccccc12	none
CCCn1c(CC)nc([N+](=O)[O-])c1S(=O)(=O)c1ccccc1	GLP-1R inv ag inconclusive, TrxR1 inh 0.32µM, HEK293 tox inconclusive
O=C(NCCN1CCCC1)c1ccc(Cl)cc1	none
COc1ccc(NC(=O)CSc2nc(-c3cccs3)cc(C(F)(F)F)n2)cc1OC	IDH1 R132H inh inconclusive (no result: GLP1R ag)
COc1cc2nc(N3CCCN(C)CC3)nc(Nc3ccncc3)c2cc1OC	none (no result: IDH1 R132H inh, GLP-1R inv ag, GLP1R ag, HEK293 tox)
CCOC(=O)C(c1ccccc1)C(Nc1ccc(F)cc1)c1ccccn1 (stereo unspecified)	GLP-1R inv ag 10µM
CCOc1cc(/C=C2\C(=O)N(Cc3ccc(C)cc3)C(C)=C2C(=O)OC)ccc1O	GLP-1R inv ag inconclusive, TrxR1 inh 28µM
Nc1cc(OCC(F)(F)F)cc([N+](=O)[O-])c1	none
O=C1C=C(NCc2ccccc2)CCC1	none
Cc1[nH]c2ccccc2c1C(c1ccccn1)c1c(C)[nH]c2ccccc12	GLP-1R inv ag inconclusive, TrxR1 inh 39.8µM
C=CCn1c(COc2ccccc2)nnc1SC(C)C(=O)N/N=C/c1cc(Cl)ccc1O (stereo unspecified)	GLP-1R inv ag 8.9µM
COc1ccc(C(=O)Cn2c(=N)n(C)c3ccccc32)cc1	none
Cc1sc2nc(C3CC3)nc(N3CCN(C(=O)c4ccccc4F)CC3)c2c1C	GLP-1R inv ag inconclusive
CC(=O)OCC1OC(n2cc(F)c(=O)[nH]c2=O)C(OC(C)=O)C1OC(C)=O (stereo unspecified)	none
O=C(/C=C/c1ccco1)NC(=S)Nc1ccccc1	GLP-1R inv ag inconclusive, TrxR1 inh 45µM
COc1ccc(NC(=S)Nc2nc(CC(=O)Nc3ccccc3OC)cs2)cc1	GLP-1R inv ag inconclusive, TrxR1 inh 1µM, HEK293 tox inconclusive
CC(C)c1ccc(NC(=O)CSC2=Nc3ccccc3C3=NC(CC(=O)NC4CCCCC4)C(=O)N23)cc1 (stereo unspecified)	GLP-1R inv ag 10µM (no result: GLP1R ag)
COc1ccc(C(=O)NCCS(=O)(=O)NCc2ccc(C)cc2)cc1	none
CC(/C=C/c1ccco1)=N/NC(=O)Cc1cccs1	TrxR1 inh 40µM
CN1CCN(CC(=O)N2c3ccccc3C(C)(c3ccccc3)CC2(C)C)CC1 (stereo unspecified)	GLP-1R inv ag 10µM
COc1ccc(OC)c(NC(=O)c2cc3c(n(-c4ccc(Cl)cc4)c2=O)CC(C)(C)CC3=O)c1	none (no result: GLP1R ag)
O=C(CNc1cccc2ccccc12)N/N=C/c1ccc(OC(=O)/C=C/c2ccco2)cc1	GLP-1R inv ag 8.91µM
CC[N+](CC)(CC)CCOC(=O)C(C1CCCC1)C1CCCC1	none (no result: IDH1 R132H inh, TrxR1 substrate, GLP-1R inv ag, TrxR1 inh, HEK293 tox)
Cc1ccc2oc(=O)c3cnn(CC(=O)Nc4cccc(C(F)(F)F)c4)c3c2c1	none (no result: GLP1R ag)
CC(=O)CCc1ccc(OCC(=O)Nc2cccc(S(=O)(=O)N(C)c3ccccc3)c2)cc1	GLP-1R inv ag 11.2µM
CCOC(=O)c1[nH]c(C)c(C(=O)NC(CC)Cc2ccccc2)c1C (stereo unspecified)	none (no result: GLP1R ag)
c1ccc(-c2cnc(-c3cccnc3)o2)cc1	GLP1R ag inconclusive
CCCCN(C)C(=O)Cn1cnc2sc(C)c(S(=O)(=O)N3CCC(C)CC3)c2c1=O	none (no result: GLP1R ag)
Cc1cccc(NC(=O)C2(C)CC3c4ccccc4C2c2ccccc23)c1C (stereo unspecified)	GLP-1R inv ag 10µM
CC(=O)NC(Nc1c(C)n(C)n(-c2ccccc2)c1=O)C(Cl)(Cl)Cl (stereo unspecified)	TrxR1 inh 56.2µM
CNc1ccc(Br)cc(C(=O)/C=C/c2cccc(OC)c2OC)c1=O	none
CCCC(=O)N(Cc1cc(=O)[nH]c2ccccc12)c1ccc(C)cc1C	GLP-1R inv ag inconclusive
CCn1c(=O)c(C(=O)NCCN2CCCCC2)c(O)c2ccccc21	GLP-1R inv ag 2.82µM, HEK293 tox inconclusive

From PubChem
